Columns and labels:
[1] = target: Sphingosine kinase 1 (Homo sapiens) (UniProt Q9NYA1); conditions: at 1 µM;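 note: mean SPHK1 inhibition value reported from the GSK PKIS kinase panel screen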
[2] = target: T1, Sphingosine kinase 2 (Homo sapiens) (UniProt Q9NRA0); conditions: at 0.1 µM
T1 sequence (whole entry): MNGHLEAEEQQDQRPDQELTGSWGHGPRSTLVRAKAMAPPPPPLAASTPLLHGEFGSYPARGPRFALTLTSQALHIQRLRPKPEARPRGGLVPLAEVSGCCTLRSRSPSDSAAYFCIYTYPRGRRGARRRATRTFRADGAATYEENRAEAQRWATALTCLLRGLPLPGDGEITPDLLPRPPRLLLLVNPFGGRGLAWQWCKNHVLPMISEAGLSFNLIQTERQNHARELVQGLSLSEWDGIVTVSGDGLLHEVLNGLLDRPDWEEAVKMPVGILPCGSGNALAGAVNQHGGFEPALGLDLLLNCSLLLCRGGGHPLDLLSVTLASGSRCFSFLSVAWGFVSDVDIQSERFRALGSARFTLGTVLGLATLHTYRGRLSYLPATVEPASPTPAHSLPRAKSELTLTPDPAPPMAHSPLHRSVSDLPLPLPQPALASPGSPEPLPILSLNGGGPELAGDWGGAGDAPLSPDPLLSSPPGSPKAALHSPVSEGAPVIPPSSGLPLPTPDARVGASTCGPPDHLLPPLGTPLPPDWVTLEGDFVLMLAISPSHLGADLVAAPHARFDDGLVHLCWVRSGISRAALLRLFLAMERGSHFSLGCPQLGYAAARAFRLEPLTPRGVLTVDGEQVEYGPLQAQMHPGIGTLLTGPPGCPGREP

[3] = target: T1, Sphingosine kinase 2 (Homo sapiens); conditions: at 1 µM
[4] = target: Casein kinase II subunit alpha (Homo sapiens) (UniProt P68400); conditions: at 0.1 µM
[5] = target: Casein kinase II subunit alpha (Homo sapiens) (UniProt P68400); conditions: at 1 µM
[6] = target: T2, Inhibitor of nuclear factor kappa-B kinase subunit alpha (Homo sapiens) (UniProt O15111); conditions: at 0.1 µM
T2 sequence (whole entry): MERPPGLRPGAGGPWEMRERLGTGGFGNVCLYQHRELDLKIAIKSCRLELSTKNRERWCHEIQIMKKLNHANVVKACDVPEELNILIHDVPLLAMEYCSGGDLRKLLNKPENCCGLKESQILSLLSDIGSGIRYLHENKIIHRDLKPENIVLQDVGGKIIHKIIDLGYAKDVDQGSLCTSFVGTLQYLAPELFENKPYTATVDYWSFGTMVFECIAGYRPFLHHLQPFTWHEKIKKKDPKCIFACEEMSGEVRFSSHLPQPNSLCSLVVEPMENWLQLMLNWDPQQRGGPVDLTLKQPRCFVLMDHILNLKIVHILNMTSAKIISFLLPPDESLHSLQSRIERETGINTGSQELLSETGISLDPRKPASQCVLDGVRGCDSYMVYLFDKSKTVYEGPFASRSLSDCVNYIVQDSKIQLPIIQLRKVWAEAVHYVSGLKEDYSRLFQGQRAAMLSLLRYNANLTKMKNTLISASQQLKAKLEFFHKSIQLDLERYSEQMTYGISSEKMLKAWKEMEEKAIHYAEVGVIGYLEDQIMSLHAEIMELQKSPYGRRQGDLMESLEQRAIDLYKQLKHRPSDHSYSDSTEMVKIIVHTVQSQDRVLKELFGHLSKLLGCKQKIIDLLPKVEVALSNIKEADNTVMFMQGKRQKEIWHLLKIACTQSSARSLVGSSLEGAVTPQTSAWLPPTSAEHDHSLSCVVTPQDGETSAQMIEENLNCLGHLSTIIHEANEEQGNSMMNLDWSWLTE

[7] = target: T2, Inhibitor of nuclear factor kappa-B kinase subunit alpha (Homo sapiens); conditions: at 1 µM
[8] = target: T3, Inhibitor of nuclear factor kappa-B kinase subunit beta (Homo sapiens) (UniProt O14920); conditions: at 0.1 µM
T3 sequence (whole entry): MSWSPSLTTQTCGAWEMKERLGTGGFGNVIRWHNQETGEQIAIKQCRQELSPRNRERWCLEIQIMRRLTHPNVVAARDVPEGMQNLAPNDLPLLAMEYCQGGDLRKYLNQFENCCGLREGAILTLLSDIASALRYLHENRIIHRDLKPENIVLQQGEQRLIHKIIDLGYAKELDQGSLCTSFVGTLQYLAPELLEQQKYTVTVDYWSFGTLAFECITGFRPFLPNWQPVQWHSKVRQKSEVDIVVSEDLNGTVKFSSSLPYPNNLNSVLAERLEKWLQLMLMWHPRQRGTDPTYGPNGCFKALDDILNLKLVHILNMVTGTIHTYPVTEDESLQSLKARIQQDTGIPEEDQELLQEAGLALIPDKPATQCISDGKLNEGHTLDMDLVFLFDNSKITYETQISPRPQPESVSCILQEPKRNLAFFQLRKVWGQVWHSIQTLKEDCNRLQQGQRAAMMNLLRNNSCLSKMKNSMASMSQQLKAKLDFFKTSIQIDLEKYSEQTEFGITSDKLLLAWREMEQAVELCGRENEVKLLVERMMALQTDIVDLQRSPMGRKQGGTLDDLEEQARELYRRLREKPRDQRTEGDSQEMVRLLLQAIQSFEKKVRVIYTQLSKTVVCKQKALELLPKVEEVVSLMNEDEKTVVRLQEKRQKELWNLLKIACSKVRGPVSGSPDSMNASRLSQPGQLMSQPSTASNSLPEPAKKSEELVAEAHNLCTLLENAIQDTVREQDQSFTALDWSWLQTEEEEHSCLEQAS

[9] = target: T3, Inhibitor of nuclear factor kappa-B kinase subunit beta (Homo sapiens); conditions: at 1 µM
[10] = target: T4, Inhibitor of nuclear factor kappa-B kinase subunit epsilon (Homo sapiens) (UniProt Q14164); conditions: at 0.1 µM
T4 sequence (whole entry): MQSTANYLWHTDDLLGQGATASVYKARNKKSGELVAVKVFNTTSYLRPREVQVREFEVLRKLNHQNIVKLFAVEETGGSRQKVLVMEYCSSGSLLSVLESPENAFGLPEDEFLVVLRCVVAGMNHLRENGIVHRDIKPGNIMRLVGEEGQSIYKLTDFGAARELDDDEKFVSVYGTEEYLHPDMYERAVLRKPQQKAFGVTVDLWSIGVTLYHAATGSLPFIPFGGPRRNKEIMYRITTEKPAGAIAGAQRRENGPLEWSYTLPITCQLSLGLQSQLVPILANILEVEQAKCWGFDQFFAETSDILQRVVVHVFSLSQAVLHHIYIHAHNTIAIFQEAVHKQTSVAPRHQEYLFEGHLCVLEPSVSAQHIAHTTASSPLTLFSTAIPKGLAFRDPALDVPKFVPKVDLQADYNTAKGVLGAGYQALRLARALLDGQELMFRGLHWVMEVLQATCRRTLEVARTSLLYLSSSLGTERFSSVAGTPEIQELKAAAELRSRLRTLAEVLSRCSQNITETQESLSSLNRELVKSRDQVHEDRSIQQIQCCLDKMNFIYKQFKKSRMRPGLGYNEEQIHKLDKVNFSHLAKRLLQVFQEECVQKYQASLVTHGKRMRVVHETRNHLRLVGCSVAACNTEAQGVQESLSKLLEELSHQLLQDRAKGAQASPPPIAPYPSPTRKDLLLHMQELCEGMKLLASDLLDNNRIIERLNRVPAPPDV

[11] = target: T4, Inhibitor of nuclear factor kappa-B kinase subunit epsilon (Homo sapiens); conditions: at 1 µM
[12] = target: T5, Serine/threonine-protein kinase Nek1 (Homo sapiens) (UniProt Q96PY6); conditions: at 0.1 µM
T5 sequence (whole entry): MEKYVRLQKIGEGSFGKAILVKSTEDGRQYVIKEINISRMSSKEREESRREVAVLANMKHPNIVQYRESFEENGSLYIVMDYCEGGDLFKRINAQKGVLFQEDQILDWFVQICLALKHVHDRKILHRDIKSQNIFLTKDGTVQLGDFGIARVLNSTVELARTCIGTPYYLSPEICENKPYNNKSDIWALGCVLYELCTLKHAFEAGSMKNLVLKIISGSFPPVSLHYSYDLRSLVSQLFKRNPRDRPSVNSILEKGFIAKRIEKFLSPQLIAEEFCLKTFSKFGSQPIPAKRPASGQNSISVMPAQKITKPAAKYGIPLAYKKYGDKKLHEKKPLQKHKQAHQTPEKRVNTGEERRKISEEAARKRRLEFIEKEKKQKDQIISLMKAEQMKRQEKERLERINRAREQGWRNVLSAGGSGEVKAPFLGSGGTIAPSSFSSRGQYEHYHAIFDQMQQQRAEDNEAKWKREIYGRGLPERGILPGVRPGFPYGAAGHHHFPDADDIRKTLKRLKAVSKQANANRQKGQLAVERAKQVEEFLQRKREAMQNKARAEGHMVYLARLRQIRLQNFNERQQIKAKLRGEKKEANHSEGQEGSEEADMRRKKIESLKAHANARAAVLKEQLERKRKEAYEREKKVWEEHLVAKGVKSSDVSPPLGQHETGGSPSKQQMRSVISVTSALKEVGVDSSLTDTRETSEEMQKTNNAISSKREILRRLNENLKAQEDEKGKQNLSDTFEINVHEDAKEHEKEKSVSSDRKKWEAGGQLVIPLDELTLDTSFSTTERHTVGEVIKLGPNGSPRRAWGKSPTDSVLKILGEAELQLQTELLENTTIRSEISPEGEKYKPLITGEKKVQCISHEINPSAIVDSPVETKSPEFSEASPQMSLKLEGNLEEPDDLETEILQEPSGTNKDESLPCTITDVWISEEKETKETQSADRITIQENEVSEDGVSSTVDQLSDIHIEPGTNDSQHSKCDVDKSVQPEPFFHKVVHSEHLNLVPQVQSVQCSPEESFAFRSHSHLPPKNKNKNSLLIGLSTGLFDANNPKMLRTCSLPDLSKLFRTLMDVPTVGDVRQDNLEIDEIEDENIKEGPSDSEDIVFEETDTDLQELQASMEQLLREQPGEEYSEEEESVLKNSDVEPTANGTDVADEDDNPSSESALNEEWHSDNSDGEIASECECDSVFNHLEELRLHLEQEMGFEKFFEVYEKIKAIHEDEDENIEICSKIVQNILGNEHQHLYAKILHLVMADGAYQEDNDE

[13] = target: T5, Serine/threonine-protein kinase Nek1 (Homo sapiens); conditions: at 1 µM
[14] = target: T6, Serine/threonine-protein kinase Nek2 (Homo sapiens) (UniProt P51955); conditions: at 0.1 µM
T6 sequence (whole entry): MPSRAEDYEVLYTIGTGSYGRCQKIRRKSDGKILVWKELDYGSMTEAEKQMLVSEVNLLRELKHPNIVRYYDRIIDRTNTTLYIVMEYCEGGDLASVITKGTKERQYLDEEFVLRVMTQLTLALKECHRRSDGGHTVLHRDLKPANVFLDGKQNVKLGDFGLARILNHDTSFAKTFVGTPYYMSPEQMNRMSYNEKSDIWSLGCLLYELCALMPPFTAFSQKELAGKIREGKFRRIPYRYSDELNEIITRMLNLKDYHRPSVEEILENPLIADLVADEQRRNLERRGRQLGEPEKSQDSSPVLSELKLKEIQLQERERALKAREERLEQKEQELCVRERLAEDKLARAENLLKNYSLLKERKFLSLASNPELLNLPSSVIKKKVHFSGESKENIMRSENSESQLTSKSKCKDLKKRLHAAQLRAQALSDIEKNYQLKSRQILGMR

[15] = target: T6, Serine/threonine-protein kinase Nek2 (Homo sapiens); conditions: at 1 µM
[16] = target: Serine/threonine-protein kinase Nek6 (Homo sapiens) (UniProt Q9HC98); conditions: at 0.1 µM
[17] = target: Serine/threonine-protein kinase Nek6 (Homo sapiens) (UniProt Q9HC98); conditions: at 1 µM
[18] = target: Serine/threonine-protein kinase Nek7 (Homo sapiens) (UniProt Q8TDX7); conditions: at 0.1 µM
[19] = target: Serine/threonine-protein kinase Nek7 (Homo sapiens) (UniProt Q8TDX7); conditions: at 1 µM
[20] = target: T7, Serine/threonine-protein kinase Nek9 (Homo sapiens) (UniProt Q8TD19); conditions: at 0.1 µM;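 note: reported value is the mean percent inhibition of NEK9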
T7 sequence (whole entry): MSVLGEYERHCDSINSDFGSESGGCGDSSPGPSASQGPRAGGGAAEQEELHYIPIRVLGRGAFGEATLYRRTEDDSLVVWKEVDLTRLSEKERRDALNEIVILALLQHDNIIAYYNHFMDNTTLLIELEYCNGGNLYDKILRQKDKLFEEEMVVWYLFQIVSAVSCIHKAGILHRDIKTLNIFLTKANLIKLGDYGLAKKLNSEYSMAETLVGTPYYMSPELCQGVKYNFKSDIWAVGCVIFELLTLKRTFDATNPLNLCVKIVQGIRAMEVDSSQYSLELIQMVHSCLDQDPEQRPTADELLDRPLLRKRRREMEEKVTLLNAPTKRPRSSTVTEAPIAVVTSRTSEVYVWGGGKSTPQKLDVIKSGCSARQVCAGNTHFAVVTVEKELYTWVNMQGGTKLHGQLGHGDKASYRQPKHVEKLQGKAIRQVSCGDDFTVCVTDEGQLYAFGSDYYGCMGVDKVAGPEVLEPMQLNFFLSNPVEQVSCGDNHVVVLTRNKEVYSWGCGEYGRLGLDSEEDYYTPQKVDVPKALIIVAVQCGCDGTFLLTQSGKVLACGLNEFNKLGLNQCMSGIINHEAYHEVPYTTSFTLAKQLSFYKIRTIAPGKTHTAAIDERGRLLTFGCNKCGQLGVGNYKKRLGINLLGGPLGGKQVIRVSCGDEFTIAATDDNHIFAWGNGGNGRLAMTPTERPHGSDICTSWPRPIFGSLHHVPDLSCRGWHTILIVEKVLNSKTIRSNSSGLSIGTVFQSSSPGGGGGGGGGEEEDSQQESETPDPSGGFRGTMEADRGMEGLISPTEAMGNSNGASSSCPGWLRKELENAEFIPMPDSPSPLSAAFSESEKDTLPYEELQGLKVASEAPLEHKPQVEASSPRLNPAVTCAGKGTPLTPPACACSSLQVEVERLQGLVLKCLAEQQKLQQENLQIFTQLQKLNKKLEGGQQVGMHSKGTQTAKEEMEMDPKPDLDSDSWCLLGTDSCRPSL

Sequence of Serine/threonine-protein kinase Nek7 (Homo sapiens) (Q8TDX7 whole entry, looked up): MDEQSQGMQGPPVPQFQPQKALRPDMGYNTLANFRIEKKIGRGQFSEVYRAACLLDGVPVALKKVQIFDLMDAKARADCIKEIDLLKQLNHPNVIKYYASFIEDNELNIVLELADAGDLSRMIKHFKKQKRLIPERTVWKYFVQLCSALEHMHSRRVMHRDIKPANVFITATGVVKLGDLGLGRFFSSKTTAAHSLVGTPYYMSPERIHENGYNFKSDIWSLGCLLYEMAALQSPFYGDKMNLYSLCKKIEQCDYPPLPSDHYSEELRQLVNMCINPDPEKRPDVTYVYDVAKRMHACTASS
Sequence of Serine/threonine-protein kinase Nek6 (Homo sapiens) (Q9HC98 whole entry): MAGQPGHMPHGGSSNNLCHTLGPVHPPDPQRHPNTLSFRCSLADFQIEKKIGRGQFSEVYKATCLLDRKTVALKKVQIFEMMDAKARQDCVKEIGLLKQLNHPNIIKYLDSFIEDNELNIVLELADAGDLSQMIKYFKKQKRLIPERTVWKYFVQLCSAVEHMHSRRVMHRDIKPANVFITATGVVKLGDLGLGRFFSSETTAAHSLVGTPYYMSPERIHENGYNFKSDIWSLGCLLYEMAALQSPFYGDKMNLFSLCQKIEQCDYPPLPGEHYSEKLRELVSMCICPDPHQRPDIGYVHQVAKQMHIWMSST
Sequence of Casein kinase II subunit alpha (Homo sapiens) (P68400 whole entry, looked up): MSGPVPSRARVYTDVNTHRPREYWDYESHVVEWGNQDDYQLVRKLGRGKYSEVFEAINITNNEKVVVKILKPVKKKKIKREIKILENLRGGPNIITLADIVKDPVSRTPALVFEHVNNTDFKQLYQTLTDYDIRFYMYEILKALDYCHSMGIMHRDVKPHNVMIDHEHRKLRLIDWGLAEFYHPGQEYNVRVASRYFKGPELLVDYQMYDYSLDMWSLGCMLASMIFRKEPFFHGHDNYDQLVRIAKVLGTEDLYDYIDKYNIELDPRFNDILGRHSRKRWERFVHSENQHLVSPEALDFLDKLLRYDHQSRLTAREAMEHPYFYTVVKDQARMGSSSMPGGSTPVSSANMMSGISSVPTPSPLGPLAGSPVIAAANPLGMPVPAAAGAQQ
Sequence of Sphingosine kinase 1 (Homo sapiens) (Q9NYA1 whole entry): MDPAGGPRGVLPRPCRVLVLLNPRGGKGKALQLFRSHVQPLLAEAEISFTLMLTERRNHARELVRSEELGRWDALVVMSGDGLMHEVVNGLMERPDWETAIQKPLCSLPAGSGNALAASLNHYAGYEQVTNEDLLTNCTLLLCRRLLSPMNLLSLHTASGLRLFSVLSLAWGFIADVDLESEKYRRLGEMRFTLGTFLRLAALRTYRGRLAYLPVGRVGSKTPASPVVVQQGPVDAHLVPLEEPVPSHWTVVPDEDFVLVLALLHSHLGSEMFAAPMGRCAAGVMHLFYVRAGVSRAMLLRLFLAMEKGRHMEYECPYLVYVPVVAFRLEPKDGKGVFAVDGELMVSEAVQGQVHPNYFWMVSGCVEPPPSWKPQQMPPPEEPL

Row | Compound | inhibition [1] [%] | inhibition [2] [%] | inhibition [3] [%] | inhibition [4] [%] | inhibition [5] [%] | inhibition [6] [%] | inhibition [7] [%] | inhibition [8] [%] | inhibition [9] [%] | inhibition [10] [%] | inhibition [11] [%] | inhibition [12] [%] | inhibition [13] [%] | inhibition [14] [%] | inhibition [15] [%] | inhibition [16] [%] | inhibition [17] [%] | inhibition [18] [%] | inhibition [19] [%] | inhibition [20] [%]
1 | CCS(=O)(=O)c1ccc(OC)c(Nc2ncc(-c3ccccc3Cl)o2)c1 | -2.06 | 0 | -1.74 | 3.8 | 23.3 | 2.45 | 3.42 | 1.4 | -0.23 | 3.21 | 2.16 | 0.72 | 4.41 | 0.42 | 0.79 | 1.4 | -2.46 | -0.08 | 2.67 | 4.12
2 | NC(=O)c1cc(-c2ccncc2)cc(-c2ccccc2)c1N | 1.79 | -0.11 | -1.58 | 2.36 | 2.75 |  |  | 9.18 | 27.5 | 6.3 | 14.9 | 3.64 | 3.27 | 6.42 | 6.13 | 2.63 | -0.35 | 4.53 | 3.98 | 9.48

— ChEMBL document CHEMBL1961873, “Compounds: GSK PKIS; Assays: Nanosyn kinase panel” (2012)
